Hit rate of the full screen: of about 360,000 compounds, about 2,400 (0.67%) were called active.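 The calls were made as follows: active = inhibition above about 55% (limit read from the data); inconclusive = no clear call, values can overlap the other calls; inactive = the rest.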 The full list was thinned out, with actives kept by preference.

The experiment is described as follows: LAMP-1 surface exposure blockers, TALL-104 cells – cell-based, flow cytometry, MLPCN library, primary screen (AID 651702). The settings on record: TALL-104 LAMP-1 surface exposure, at 10 µM, active compounds read high, cells stimulated with thapsigargin and PMA.
On to `CC(C)CCN1NC2(CCC(C)CC2)NC1=S` (stereo not drawn), for which the inhibition (as a rule, the drop in the measured response relative to a control, in per cent) is -6.9% (inactive). For `C[N+](C)(C)CCNC(=O)c1c[nH]c2ccccc12` the value was -7.5% (inactive); for `CC1CN(C2CCN(C(=O)COc3ccccc3)CC2)CC(C)O1` (stereo not drawn), -2.5% (inactive); for `CC(C)(C)c1cc2cccnc2n1Cc1ccccc1`, 0% (inactive). Take `Nc1nnc(SCC(=O)OCc2ccc(Cl)c(Cl)c2)s1`: the inhibition is -1.6% (inactive). Next, `Cc1cccc(CNC(=O)c2sc(=O)n(Cc3ccccc3C)c2C)c1`: -3.5% (inactive). Take `COc1cc(OC)c2c(-c3cccc(-c4cccc(N)c4)c3)cc(=O)oc2c1`: the inhibition was 4.4% (inactive).

With `COc1cccc(CNc2ncc(-c3ccccc3)n2C)c1`, the inhibition is 1% (inactive). For `COc1ccc(-c2cc(NC=O)c3ncc(-c4ccccc4)n3c2)cc1OC` the value was 81.8% (active); for `COc1ccc(C2=NS(=O)(=O)N(C)C(C(=O)N(C)Cc3ccccc3)=C2)cc1`, -1.2% (inactive); for `COC(=O)[C@H](C)[C@H]1C[C@]1(C)[C@H](NC(=O)OCc1ccccc1)c1ccccc1`, 5.6% (inactive).

`Cc1c(C)c2ccc(OCC(=O)N3CCN(c4cccc(Cl)c4)CC3)cc2oc1=O`: the inhibition was -2.4% (inactive). For `O=C(CC(CC(=O)c1ccccc1)c1ccco1)c1ccccc1` the value was 4.2% (inactive); for `CCOC(=O)N1CCN(c2cc(C)c([N+](=O)[O-])cc2F)CC1`, -1% (inactive). Next, `COc1ccccc1CC(NC(C)=O)C(=O)NC1CCN(C(=O)Nc2ccccc2Cl)CC1` (stereo not drawn): 6.8% (inactive); `OCCNc1nc(Nc2ccc(Cl)c(Cl)c2)nc2ccccc12`: 57.7% (active). For `COc1cccc(NC(=O)C2c3cc(OC)c(OC)cc3C(=O)N(C)C2c2cccnc2)c1` (stereo not drawn) the value was 1.8% (inactive); for `CC(C)(C)c1ccc(C(=O)N2CCN(CCNC(=O)C(=O)Nc3ccc(F)cc3)CC2)cc1`, -0.5% (inactive); for `Cc1ccc(NC(=O)c2cc(-c3ccc(C)o3)nc3ccccc23)nc1`, 71.4% (active). As for `CC1CCc2c(nc3ncnn3c2Nc2ccc(OC(F)(F)F)cc2)C1` (stereo not drawn), the inhibition is -1.5% (inactive). For `Cc1cccc(N2CCN(C(=O)c3cccc(N4C(=O)C5C6C=CC(C6)C5C4=O)c3)CC2)c1C` (stereo not drawn) the value was -1.1% (inactive). With `Cc1nnc(SCC(=O)N2c3ccccc3C(C)(c3ccc(Cl)cc3)CC2(C)C)s1` (stereo not drawn), the inhibition was -0.3% (inactive). Next, `O=C(COC(=O)c1ccccc1SCC(=O)N1CCCC1)Nc1ccccc1OC(F)F`: -7.8% (inactive). For `CCc1cccc(C)c1NC(=S)N(CCCN1CCN(C)CC1)Cc1cccs1` the value was -1.6% (inactive); for `COc1ccc(CCNC(=O)C2CC3Cn4c(nc5cc(C)c(C)cc54)C3N2C)cc1` (stereo not drawn), 60.3% (active). For `CCOC(=O)C1(C)CCCN(C(=O)c2ccc(F)c(Cl)c2)C1` (stereo not drawn) the value was 71.1% (active); for `Cc1nc(-c2ccc(Cl)cc2)sc1C1(C)CC(c2ccccc2F)=NO1` (stereo not drawn), 5.5% (inactive); for `O=C(CNCc1ccc(Cl)cc1)Nc1cccc(C(=O)O)c1`, 2.8% (inactive). In the case of `C=C(C)CNC(=S)Nc1ccc(S(=O)(=O)Nc2cnc3ccccc3n2)cc1`, the inhibition is 9.1% (inactive). As to `CC(=O)C[C@@H](O)CC(=O)[C@H]1OC(=O)CCCCCCc2ccccc21`, the inhibition is 58.1% (active). For `Brc1cc(Br)c(Oc2cc(Br)c(Br)cc2Br)cc1Br` the value was 0.4% (inactive); for `COc1ccc(F)cc1C(=O)COC(=O)c1n[nH]c(=O)c2ccccc12`, 3.6% (inactive); for `CN(C(=O)CN1CCN(c2cc(-c3ccc(OCc4ccccc4)cc3)ncn2)CC1)c1ccccc1`, -3.7% (inactive). For `Cc1ccc(-c2cnc(NC(=O)CCC(=O)N(C)Cc3ccccc3)n2C)cc1` the value was -1.9% (inactive). Regarding `CC(C)(C)n1nc2c(c1NC(=O)c1cc3ccccc3o1)CSC2`, the inhibition is 0% (inactive). For the compound `Cc1ccc2[nH]cc(CCNC(=O)C3CCCCC3)c2c1`, the inhibition is -2.8% (inactive).

Consider `COc1cc2c(cc1OC)C(c1ccccc1Br)NC(=O)C2` (stereo not drawn), for which the inhibition was 1.4% (inactive). Next, `COc1ccc(N=Nc2c(-c3ccc(OC)cc3)[nH]oc2=O)cc1`: -8.4% (inactive). Next, `CCOC(=O)C1(Cc2cccc(OC)c2)CCN(C(C)COC)CC1` (stereo not drawn): -0.5% (inactive); `COc1ccc(Oc2cn[nH]c2-c2ccc(OC)cc2O)cc1`: 60.1% (active). Next, `Cc1noc(C)c1COC(=O)Cn1c(C)nc2ccccc21`: -0.2% (inactive).

Take `CN1C(=O)/C(=C\c2ccc(-c3ccccc3)o2)SC1=S`: the inhibition was 66.7% (active).

Take `CCOC(=O)CSc1nc2c(sc(=S)n2CCc2ccccc2)c(=O)n1Cc1ccco1`: the inhibition was 55.7% (active).

Consider `Brc1ccccc1C1N=C(c2ccccc2)NO1` (stereo not drawn), for which the inhibition is -3.5% (inactive). Next, `CCOC(=O)[C@H]1[C@H]2COc3cc(OC)ccc3[C@@H]2N2C(=O)N(c3ccc(Br)cc3)C(=O)[C@@]12C`: -15.5% (inactive); `C#CCN1CC(C)/C(=N/O)CC1C` (stereo not drawn): 0.9% (inactive). Consider `COc1ccc(-c2cn[nH]c2-c2ccc(OC)cc2)cc1`, for which the inhibition was 65.6% (active).

On to `CCc1oc(-c2ccc(OC)cc2)c(C(=O)OCCCCCO)c1C(C)OCCO` (stereo not drawn), for which the inhibition is 3.7% (inactive). Next, `Cn1sc(=O)c2cc(S(=O)(=O)NC3CC3)ccc21`: 100% (active). For `CC(C)(C)NS(=O)(=O)CC12CCC(CC1=O)C2(C)C` (stereo not drawn) the value was -2.4% (inactive); for `CCOc1ccc(NC(=O)CN(C)C(=O)CCSc2ccc(F)cc2)cc1OCC`, 14.3% (inactive). In the case of `COc1cccc2oc(CCc3ccccc3)cc(=O)c12`, the inhibition was -4.5% (inactive). Take `COc1ccc(C2(c3ccc(OC)cc3)NC(=O)N(CC(=O)Nc3cc(C)on3)C2=O)cc1`: the inhibition was 5.1% (inactive). For `CCCC(C(=O)n1nc(C)cc1C)C(NS(=O)(=O)c1ccc(C)cc1)c1ccccc1` (stereo not drawn) the value was 66% (active); for `Cc1ccc(NC(=S)N2CCCC(c3ccccc3)=N2)cc1`, 2.5% (inactive). For `CCc1ccc(-c2cc(C(=O)NN3CCN(C)CC3)c3ccccc3n2)cc1` the value was -2.9% (inactive); for `Cc1cc(C)n(CC(O)CN(c2ccccc2)S(=O)(=O)c2ccc3ccccc3c2)n1` (stereo not drawn), -1% (inactive); for `Cc1cccc(N(C)C(=O)c2cc(S(=O)(=O)N3CCCCC3)c[nH]2)c1`, -3.8% (inactive).

The record behind these values is PubChem BioAssay AID651702 (NMMLSC, 2012).
